“And” between values parts separate entries of the source, which are not always exact repeats. Equal values may be shown once.

This assay relates to HL-1. Description: cardiomyocyte survival under oxidative or metabolic stress – cell-based, panel, H9c2 and HL-1, ATP luminescence, set 2, SAR follow-up (AID 651871).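 Further: cells exposed to stressor for 2 h before ATP readout; reference of the scale not given here.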 The following applies: H9c2/HL-1 cardiomyocytes, 2-deoxyglucose stress, with 2-deoxyglucose, run 4, at 79 µM (top of the series).
As to `CCOC(=O)c1cccc(NC(=O)CNC(=O)c2cc(-c3cc(OC)c(OC)c(OC)c3)nc3ccccc23)c1`, the activity (protection/inhibition) came out at 54.1%.
The result for `COc1ccc2c(c1OC)C(=O)N1c3ccccc3C(=O)N(Cc3cccc(Cl)c3Cl)C21` (stereo not drawn) reads 33.5% and -8.11%.
Then `COc1ccc2nc(-c3cc(OC)c(OC)c(OC)c3)cc(C(=O)NCC(=O)Nc3ccc(C(C)=O)cc3)c2c1`, with 68.7%.

The values above are taken from PubChem BioAssay AID651871 (Sanford-Burnham Center for Chemical Genomics, 2012).
